Laboratory results from PubChem BioAssay (Tox21).
Results filed as inconclusive are left out. The source made the active and inactive calls. Unless noted, calls come from the whole dose curve; as a rule, active = well fitted curve in the direction sought with a large enough effect in the repeat runs; inconclusive = weak or mixed curves; inactive = no such curve, though single readings can be large; an effect the other way counts as inactive or inconclusive.

Experiments:
[1] = qHTS assay to identify small molecule antagonists of the thyroid receptor (TR) signaling pathway - cell viability counter screen (AID 743064); note: nearly all actives have a fitted effect of over 50% in size
Outline: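 In rat pituitary GH3.TRE-Luc reporter cells co-exposed to compound and 1 nM T3 for 23.5 h, cytotoxicity was assessed with CellTiter-Fluor in the same wells, read by fluorescence.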

[2] = qHTS assay to identify small molecule antagonists of the thyroid receptor (TR) signaling pathway (AID 743065); note: series mostly up to about 70 µM; nearly all actives have a fitted effect of over 55% in size
Outline: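 GH3.TRE-Luc rat pituitary cells (two TREs driving luciferase) were dosed with compound, then stimulated with 1 nM T3 (final) for 23.5 h at 37 C. ONE-Glo luminescence was the read-out, with CellTiter-Fluor fluorescence as the cytotoxicity counter-screen.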

[3] = test system: thyroid hormone receptor (rat, GH3 cells); test: qHTS assay to identify small molecule agonists of the thyroid receptor (TR) signaling pathway (AID 743066; calls by dose curve)
[4] = qHTS assay to identify small molecule antagonists of the estrogen receptor alpha (ER-alpha) signaling pathway - cell viability counter screen (AID 743074; calls by dose curve; note: nearly all actives have a fitted effect of over 45% in size)
[5] = qHTS assay to identify small molecule antagonists of the estrogen receptor alpha (ER-alpha) signaling pathway using the BG1 cell line - cell viability counter screen (AID 743081);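 note: compound given together with 17beta-estradiol as the ER stimulus; series mostly up to about 70 µM; nearly all actives have a fitted effect of over 45% in size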
Aromatase (Homo sapiens) = Aromatase (Homo sapiens) (UniProt P11511); test: qHTS assay to identify aromatase inhibitors (AID 743083); note: series mostly up to about 70 µM; nearly all actives have a fitted effect of over 55% in size
Sequence of Aromatase (Homo sapiens) (P11511 whole entry, looked up): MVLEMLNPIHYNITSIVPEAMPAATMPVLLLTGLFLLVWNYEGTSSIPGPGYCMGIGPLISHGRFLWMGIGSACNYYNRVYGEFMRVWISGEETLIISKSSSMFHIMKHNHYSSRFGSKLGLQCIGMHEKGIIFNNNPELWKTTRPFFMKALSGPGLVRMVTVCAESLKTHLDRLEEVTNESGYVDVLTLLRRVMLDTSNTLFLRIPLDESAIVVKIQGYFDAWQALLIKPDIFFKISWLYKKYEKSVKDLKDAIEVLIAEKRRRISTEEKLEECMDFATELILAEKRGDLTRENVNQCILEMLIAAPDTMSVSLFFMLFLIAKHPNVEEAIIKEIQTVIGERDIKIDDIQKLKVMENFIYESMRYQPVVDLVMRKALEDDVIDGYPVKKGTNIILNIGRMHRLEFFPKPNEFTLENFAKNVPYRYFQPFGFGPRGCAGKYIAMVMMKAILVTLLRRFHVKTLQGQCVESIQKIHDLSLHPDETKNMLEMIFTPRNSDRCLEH

[6] = qHTS assay to identify aromatase inhibitors - cell viability counter screen (AID 743084);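 note: cells stimulated with testosterone during compound exposure; nearly all actives have a fitted effect of over 55% in size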
[7] = biological target: Aryl hydrocarbon receptor (Homo sapiens) (UniProt P35869); test: qHTS assay to identify small molecule that activate the aryl hydrocarbon receptor (AhR) signaling pathway (AID 743085);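 note: HG2L7.5c1 human HepG2 liver cells with stably integrated DRE-driven firefly reporter; series mostly up to about 70 µM; nearly all actives have a fitted effect of over 15% in size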
Sequence of Aryl hydrocarbon receptor (Homo sapiens) (P35869 whole entry, looked up): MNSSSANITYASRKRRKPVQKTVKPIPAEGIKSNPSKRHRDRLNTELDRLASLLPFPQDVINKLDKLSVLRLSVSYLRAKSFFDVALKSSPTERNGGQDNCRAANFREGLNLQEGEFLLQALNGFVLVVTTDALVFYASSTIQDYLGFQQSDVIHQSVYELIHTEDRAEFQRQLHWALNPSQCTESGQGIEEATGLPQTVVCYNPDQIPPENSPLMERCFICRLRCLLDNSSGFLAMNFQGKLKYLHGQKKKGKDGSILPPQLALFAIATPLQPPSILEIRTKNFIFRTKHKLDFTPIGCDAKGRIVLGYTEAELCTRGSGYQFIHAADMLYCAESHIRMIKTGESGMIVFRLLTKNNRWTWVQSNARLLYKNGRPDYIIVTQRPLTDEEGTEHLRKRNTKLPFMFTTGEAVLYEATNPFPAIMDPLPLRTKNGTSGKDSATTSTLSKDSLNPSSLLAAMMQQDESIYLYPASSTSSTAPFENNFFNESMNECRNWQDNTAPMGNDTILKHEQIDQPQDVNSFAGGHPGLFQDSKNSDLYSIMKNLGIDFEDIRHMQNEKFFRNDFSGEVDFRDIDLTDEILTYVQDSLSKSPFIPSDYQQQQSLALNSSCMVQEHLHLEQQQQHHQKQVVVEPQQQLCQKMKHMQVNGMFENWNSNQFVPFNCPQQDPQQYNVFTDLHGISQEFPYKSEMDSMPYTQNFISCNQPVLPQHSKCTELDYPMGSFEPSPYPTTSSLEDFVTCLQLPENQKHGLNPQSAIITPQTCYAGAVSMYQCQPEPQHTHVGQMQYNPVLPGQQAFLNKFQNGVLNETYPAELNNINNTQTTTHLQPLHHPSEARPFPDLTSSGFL
Outline: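 AhR agonist activity is inferred from enhanced light output of a DRE-controlled firefly luciferase reporter in HepG2 cells, measured with ONE-Glo following 24 h treatment at 37C.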

[8] = qHTS assay to identify small molecule that activate the aryl hydrocarbon receptor (AhR) signaling pathway - cell viability counter screen (AID 743086);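 note: HepG2 liver cells carrying the AhR DRE luciferase reporter; series mostly up to about 70 µM; nearly all actives have a fitted effect of over 45% in size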
Outline: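 HepG2-AhR-luc (HG2L7.5c1) cells, 4000/well, treated 24 h at 37 C with compound; viability measured as CellTiter-Fluor fluorescence after 30 min in the same wells as the luciferase read.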

[9] = biological target: Peroxisome proliferator-activated receptor gamma (Homo sapiens) (UniProt P37231); test: qHTS assay to identify small molecule agonists of the peroxisome proliferator-activated receptor gamma (PPARg) signaling pathway (AID 743094; active = well fitted activation curve with a large enough effect in the signal ratio in the repeat runs, not every such curve was filed as active; the % refers to the signal ratio)
Sequence of Peroxisome proliferator-activated receptor gamma (Homo sapiens) (P37231 whole entry, looked up): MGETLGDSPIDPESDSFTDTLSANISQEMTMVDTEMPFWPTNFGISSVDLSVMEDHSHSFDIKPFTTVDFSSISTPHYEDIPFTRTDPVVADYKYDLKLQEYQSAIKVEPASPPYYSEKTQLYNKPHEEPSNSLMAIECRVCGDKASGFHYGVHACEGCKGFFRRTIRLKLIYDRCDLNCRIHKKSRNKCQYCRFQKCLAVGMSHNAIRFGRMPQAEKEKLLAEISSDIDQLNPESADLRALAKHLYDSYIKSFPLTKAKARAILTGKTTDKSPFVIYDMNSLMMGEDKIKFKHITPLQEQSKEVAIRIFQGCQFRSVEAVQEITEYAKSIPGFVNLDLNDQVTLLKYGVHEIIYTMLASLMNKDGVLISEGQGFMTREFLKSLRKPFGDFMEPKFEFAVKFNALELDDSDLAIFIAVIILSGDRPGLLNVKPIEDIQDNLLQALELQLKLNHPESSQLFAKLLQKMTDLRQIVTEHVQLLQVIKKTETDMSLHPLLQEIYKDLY
Outline: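 Reporter activation was scored by fluorescence of cleaved LiveBLAzer B/G substrate (1 h, room temperature) in PPARg-bla HEK293H cells previously treated 17 h at 37C with DMSO-dissolved compounds.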

[10] = biological target: Peroxisome proliferator-activated receptor gamma (Homo sapiens) (UniProt P37231); test: qHTS assay to identify small molecule antagonists of the peroxisome proliferator-activated receptor gamma (PPARg) signaling pathway (AID 743191; calls by dose curve; note: series mostly up to about 63 µM; nearly all actives have a fitted effect of over 30% in size)
Outline: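 GeneBLAzer PPARg UAS-bla HEK293H cells, 5 h post-plating, exposed to compounds 17 h at 37C. LiveBLAzer B/G FRET substrate added for 1 h at room temperature; beta-lactamase reporter read by fluorescence intensity.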

[11] = qHTS assay to identify small molecule antagonists of the peroxisome proliferator-activated receptor gamma (PPARg) signaling pathway - cell viability counter screen (AID 743194); note: nearly all actives have a fitted effect of over 55% in size
Outline: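 Cytotoxicity counter screen in PPARg-bla HEK293H cells, same wells as reporter assay. Compounds plus 50 nM rosiglitazone (final) for 17 h at 37 C, then viability read by CellTiter-Glo luminescence.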

[12] = qHTS assay for small molecule agonists of the antioxidant response element (ARE) signaling pathway (AID 743202; active = well fitted activation curve with a large enough effect in the signal ratio in the repeat runs, not every such curve was filed as active; the % refers to the signal ratio)
Outline: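 HepG2 ARE-bla cells; 16 h treatment at 37 C; FRET-based beta-lactamase fluorescence read after 2 h substrate incubation at room temperature.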

[13] = qHTS assay for small molecule agonists of the antioxidant response element (ARE) signaling pathway - cell viability counter screen (AID 743203; calls by dose curve; note: nearly all actives have a fitted effect of over 55% in size)
Outline: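 Viability counter screen: stably transfected ARE-bla HepG2 line, 16 hrs compound exposure at 37C/5% CO2, ATP-based CellTiter-Glo luminescence measured in the reporter wells.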

[14] = qHTS assay for small molecule activators of the heat shock response signaling pathway - cell viability counter screen (AID 743209); note: nearly all actives have a fitted effect of over 50% in size
Outline: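 Viability of HSE-bla HeLa cells is measured with CellTiter-Glo in the wells already used for the reporter read. Compound exposure lasts 5 h at 37 C, and luminescence is read after 30 min at room temperature.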

[15] = qHTS assay for small molecule activators of the heat shock response signaling pathway (AID 743210; active = well fitted activation curve with a large enough effect in the signal ratio in the repeat runs, with a control signal flat, not every such curve was filed as active; the % refers to the signal ratio;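 note: HeLa cells with beta-lactamase reporter driven by heat shock elements; series mostly up to about 63 µM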)
Outline: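 Following overnight attachment, HSE-bla HeLa cells received test compounds for 5 h at 37 C; beta-lactamase activity was then detected via FRET substrate fluorescence.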

[16] = biological target: Estrogen receptor (Homo sapiens) (UniProt P03372); test: qHTS assay to identify small molecule antagonists of the estrogen receptor alpha (ER-alpha) signaling pathway (AID 743069; active = well fitted curve in the direction sought with a large enough effect in the signal ratio in the repeat runs, not every such curve was filed as active; the % refers to the signal ratio)
Sequence of Estrogen receptor (Homo sapiens) (P03372 whole entry, looked up): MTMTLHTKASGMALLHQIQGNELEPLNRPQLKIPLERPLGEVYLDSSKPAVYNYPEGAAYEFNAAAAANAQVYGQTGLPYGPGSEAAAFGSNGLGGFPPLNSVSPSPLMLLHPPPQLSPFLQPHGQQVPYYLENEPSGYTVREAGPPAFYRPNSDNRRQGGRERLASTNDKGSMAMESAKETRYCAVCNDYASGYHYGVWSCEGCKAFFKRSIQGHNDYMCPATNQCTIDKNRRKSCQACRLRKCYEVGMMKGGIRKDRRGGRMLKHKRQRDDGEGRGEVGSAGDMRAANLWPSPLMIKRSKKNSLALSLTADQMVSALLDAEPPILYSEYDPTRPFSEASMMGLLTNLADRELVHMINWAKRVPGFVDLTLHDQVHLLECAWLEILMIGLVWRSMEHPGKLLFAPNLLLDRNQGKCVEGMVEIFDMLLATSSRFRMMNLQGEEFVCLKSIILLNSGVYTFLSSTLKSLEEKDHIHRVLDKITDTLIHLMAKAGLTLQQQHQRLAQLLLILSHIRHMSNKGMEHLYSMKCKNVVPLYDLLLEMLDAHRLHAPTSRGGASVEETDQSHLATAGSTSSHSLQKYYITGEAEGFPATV
Outline: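 In this cell-based reporter format, GripTite HEK293 cells harbouring ER-alpha-UAS-bla were grown overnight with 2% charcoal-stripped FBS, dosed with DMSO-dissolved compounds, then challenged with 17beta-estradiol. After 18 hr at 37C, beta-lactamase activity was detected by FRET fluorescence.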

[17] = biological target: Estrogen receptor (Homo sapiens) (UniProt P03372); test: qHTS assay to identify small molecule agonists of the estrogen receptor alpha (ER-alpha) signaling pathway (AID 743075; calls by dose curve)
[18] = biological target: Estrogen receptor (Homo sapiens) (UniProt P03372); test: qHTS assay to identify small molecule agonists of the estrogen receptor alpha (ER-alpha) signaling pathway using the BG1 cell line (AID 743079); note: nearly all actives have a fitted effect of over 20% in size
[19] = qHTS assay to identify small molecule antagonists of the estrogen receptor alpha (ER-alpha) signaling pathway using the BG1 cell line (AID 743080; calls by dose curve;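 note: BG1 cells stimulated with 17beta-estradiol alongside compound; series mostly up to about 70 µM; nearly all actives have a fitted effect of over 25% in size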)
Outline: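 Luminescence from a 4×ERE-luciferase reporter in BG1-Luc-4E2 cells served as read-out. Cells, pre-cultured 5 days in stripped-serum phenol-red-free medium, were exposed to compound with 17beta-estradiol co-stimulation for 21.5 h at 37 C.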

Measured: Potency

CCCCSCCCC
inactive: [1] | [2] | [3] | [4] | [5] | Aromatase (Homo sapiens) | [6] | [7] | [8] | [9] | [10] | [11] | [12] | [13] | [14] | [15]

CC(=O)OC(C)=O
inactive: [1] | [2] | [3] | [4] | [5] | Aromatase (Homo sapiens) | [6] | [9] | [10] | [11] | [12] | [13] | [14]

O/N=C/C=N/O
inactive: [1] | [2] | [3] | [4] | [5] | Aromatase (Homo sapiens) | [6] | [7] | [8] | [9] | [10] | [11] | [12] | [13] | [14] | [15]

CCCCC1CCC(O)CC1 (stereo not given)
inactive: [1] | [2] | [3] | [4] | [5] | Aromatase (Homo sapiens) | [6] | [7] | [8] | [9] | [10] | [11] | [12] | [13] | [14] | [15]

C=CC(=O)OCC1CCCO1 (stereo not given)
inactive: [1] | [2] | [16] | [17] | [18] | [5] | Aromatase (Homo sapiens) | [6] | [7] | [9] | [10] | [11] | [13] | [14] | [15]

O=C(CN1CCNCC1)NC1CCCCC1
inactive: [1] | [16] | [4] | [17] | [18] | [19] | [5] | Aromatase (Homo sapiens) | [6] | [7] | [8] | [9] | [10] | [11] | [12] | [13] | [14] | [15]

CC1(C)[C@H]2CC[C@](C)(C2)[C@H]1O
inactive: [1] | [3] | [16] | [4] | [17] | [18] | [5] | Aromatase (Homo sapiens) | [6] | [8] | [9] | [10] | [11] | [12] | [13] | [14] | [15]

CN(C)CCN(C)CCO
inactive: [1] | [16] | [4] | [17] | [18] | [5] | Aromatase (Homo sapiens) | [6] | [7] | [8] | [9] | [10] | [11] | [13] | [14] | [15]

c1ccc(-c2nn[nH]n2)cc1
inactive: [1] | [3] | [4] | [17] | [18] | [5] | Aromatase (Homo sapiens) | [6] | [7] | [9] | [10] | [11] | [12] | [13] | [14] | [15]

CC(C)CCOC(=O)c1ccccc1
inactive: [1] | [3] | [4] | [5] | Aromatase (Homo sapiens) | [6] | [7] | [8] | [9] | [11] | [12] | [13] | [14] | [15]

C=CCCCCCCCCC(=O)OCCCC
inactive: [1] | [3] | [16] | [4] | [17] | [18] | [5] | Aromatase (Homo sapiens) | [6] | [7] | [8] | [9] | [11] | [13] | [14]

CC(=O)O[C@H]1C[C@@H]2CC[C@@]1(C)C2(C)C
inactive: [1] | [4] | [5] | Aromatase (Homo sapiens) | [6] | [7] | [8] | [9] | [10] | [11] | [12] | [13] | [14] | [15]

O=C[O][Al]([O]C=O)[O]C=O
inactive: [1] | [3] | [16] | [4] | [17] | [18] | [19] | [5] | Aromatase (Homo sapiens) | [6] | [7] | [8] | [11] | [12] | [14] | [15]

C/C=C(\C)C(C)=O
inactive: [1] | [16] | [4] | [17] | [18] | [19] | [5] | Aromatase (Homo sapiens) | [6] | [7] | [8] | [9] | [10] | [11] | [12] | [13] | [14] | [15]
